# Test results published in paper PMC5540273 (PLoS ONE, 2017).
# What was measured:
# Conditions in all cases: concentration: 1 μM, replicates: in singlicate; n = 1
# [1] = tested on: NEK7
# [2] = tested on: NEK9
# [3] = tested on: T1, NIK
# T1 construct: gene MAP3K14
# [4] = tested on: T2, NIM1
# T2 construct: gene MGC42105
# [5] = tested on: NLK
# [6] = tested on: T3, OSR1
# T3 construct: gene OXSR1
# [7] = tested on: PAK1
# [8] = tested on: PAK2
# [9] = tested on: PAK3
# [10] = tested on: PAK4
# 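Note: KINOMEscan kinase panel screen.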
smiles,measurement,setting,value
Cc1ccc(NC(=O)Nc2cc(C(C)(C)C)nn2-c2ccccc2)cc1 [GSK1014915],%Inh,[1],6%
same,%Inh,[2],0%
same,%Inh,[3],35%
same,%Inh,[4],3%
same,%Inh,[5],14%
same,%Inh,[6],0%
same,%Inh,[7],0%
same,%Inh,[8],2%
same,%Inh,[9],76%
same,%Inh,[10],0%
COc1ccc2nc(-c3cccc(C)n3)nc(Nc3ccncc3)c2c1 [GSK204919],%Inh,[1],0%
same,%Inh,[2],0%
same,%Inh,[3],0%
same,%Inh,[4],0%
same,%Inh,[5],52%
same,%Inh,[6],10%
same,%Inh,[7],8%
same,%Inh,[8],14%
same,%Inh,[9],7%
same,%Inh,[10],0%
O=C(Nc1ccccc1)Nc1cccc(Oc2ccc3nccn3n2)c1,%Inh,[1],0%
same,%Inh,[2],36%
same,%Inh,[3],7%
same,%Inh,[4],19%
same,%Inh,[5],22%
same,%Inh,[6],0%
same,%Inh,[7],0%
same,%Inh,[8],0%
same,%Inh,[9],0%
same,%Inh,[10],0%
Cn1ccc2ncnc(Oc3ccc(Nc4nc5ccccc5[nH]4)cc3)c21,%Inh,[1],0%
same,%Inh,[2],0%
same,%Inh,[3],0%
same,%Inh,[4],0%
same,%Inh,[5],4%
same,%Inh,[6],0%
same,%Inh,[7],14%
same,%Inh,[8],0%
same,%Inh,[9],0%
same,%Inh,[10],0%
COC(=O)c1c(-c2ccccc2)c2cc(C(=O)O)ccc2c(=O)n1Cc1ccccc1,%Inh,[1],0%
same,%Inh,[2],0%
same,%Inh,[3],0%
same,%Inh,[4],0%
same,%Inh,[5],0%
same,%Inh,[6],0%
same,%Inh,[7],14%
same,%Inh,[8],22%
same,%Inh,[9],0%
same,%Inh,[10],0%
Cc1cccc(-c2nc(Nc3ccc4[nH]ncc4c3)c3ccccc3n2)n1 [GW857175],%Inh,[1],5%
same,%Inh,[2],0%
same,%Inh,[3],11%
same,%Inh,[4],30%
same,%Inh,[5],1%
same,%Inh,[6],25%
same,%Inh,[7],0%
same,%Inh,[8],2%
same,%Inh,[9],0%
same,%Inh,[10],6%
COc1ccc(Nc2nccc(-c3cccc(NC(=O)c4cc5cc(F)ccc5[nH]4)c3)n2)cc1 [GSK1229782],%Inh,[1],0%
same,%Inh,[2],21%
same,%Inh,[3],50%
same,%Inh,[4],13%
same,%Inh,[5],9%
same,%Inh,[6],18%
same,%Inh,[7],36%
same,%Inh,[8],35%
same,%Inh,[9],13%
same,%Inh,[10],22%
COc1cc2ncn(-c3cc(OCC4CCCO4)c(C(N)=O)s3)c2cc1OC (centres unmarked) [GSK204607],%Inh,[1],0%
same,%Inh,[2],0%
same,%Inh,[3],19%
same,%Inh,[4],23%
same,%Inh,[5],15%
same,%Inh,[6],0%
same,%Inh,[7],0%
same,%Inh,[8],0%
same,%Inh,[9],9%
same,%Inh,[10],0%
CC(C)(C)c1ccc(C(=O)Nc2cn3cc(-c4cccnc4)ccc3n2)cc1,%Inh,[1],4%
same,%Inh,[2],0%
same,%Inh,[3],20%
same,%Inh,[4],22%
same,%Inh,[5],1%
same,%Inh,[6],0%
same,%Inh,[7],36%
same,%Inh,[8],36%
same,%Inh,[9],51%
same,%Inh,[10],24%
Cc1cc(NCC(c2ccccc2)c2ccccc2)nc(NCc2ccc(C(F)(F)F)cc2)n1 [GW497681],%Inh,[1],0%
same,%Inh,[2],0%
same,%Inh,[3],7%
same,%Inh,[4],22%
same,%Inh,[5],0%
same,%Inh,[6],3%
same,%Inh,[7],0%
same,%Inh,[8],2%
same,%Inh,[9],0%
same,%Inh,[10],0%
Cc1nnc(-c2ccc3occ(-c4ccc(S(C)=O)cc4)c3c2)[nH]1 (centres unmarked),%Inh,[1],22%
same,%Inh,[2],25%
same,%Inh,[3],0%
same,%Inh,[4],0%
same,%Inh,[5],17%
same,%Inh,[6],6%
same,%Inh,[7],28%
same,%Inh,[8],36%
same,%Inh,[9],17%
same,%Inh,[10],8%
Cc1cccc(-c2nc(-c3ccc(S(C)(=O)=O)cc3)sc2-c2ccnc(NCCc3ccccc3)c2)c1,%Inh,[1],0%
same,%Inh,[2],0%
same,%Inh,[3],0%
same,%Inh,[4],0%
same,%Inh,[5],11%
same,%Inh,[6],0%
same,%Inh,[7],18%
same,%Inh,[8],20%
same,%Inh,[9],0%
same,%Inh,[10],1%
COc1cc2ncnc(Nc3ccc4nc(-c5ccccc5)[nH]c4c3)c2cc1OC.Cl [GW282450],%Inh,[1],0%
same,%Inh,[2],22%
same,%Inh,[3],23%
same,%Inh,[4],18%
same,%Inh,[5],38%
same,%Inh,[6],11%
same,%Inh,[7],9%
same,%Inh,[8],9%
same,%Inh,[9],0%
same,%Inh,[10],0%
O=C1NC(=O)C(N2CCc3ccccc32)=C1c1ccccc1Cl [SB-373598],%Inh,[1],0%
same,%Inh,[2],13%
same,%Inh,[3],0%
same,%Inh,[4],16%
same,%Inh,[5],2%
same,%Inh,[6],63%
same,%Inh,[7],10%
same,%Inh,[8],10%
same,%Inh,[9],100%
same,%Inh,[10],0%
Cc1cccc(-c2cc(Nc3ccncc3)c3ccccc3n2)n1 [GSK223675],%Inh,[1],0%
same,%Inh,[2],8%
same,%Inh,[3],14%
same,%Inh,[4],0%
same,%Inh,[5],10%
same,%Inh,[6],6%
same,%Inh,[7],6%
same,%Inh,[8],2%
same,%Inh,[9],0%
same,%Inh,[10],0%
O=C(Nc1n[nH]c2cc(-c3cccc(F)c3F)ccc12)C1CC1 [SB-733894],%Inh,[1],7%
same,%Inh,[2],0%
same,%Inh,[3],0%
same,%Inh,[4],0%
same,%Inh,[5],72%
same,%Inh,[6],0%
same,%Inh,[7],3%
same,%Inh,[8],41%
same,%Inh,[9],2%
same,%Inh,[10],12%
O=S(=O)(c1ccc(-c2ccnc3[nH]ccc23)cc1)N1CCCC1 [GSK846226],%Inh,[1],20%
same,%Inh,[2],28%
same,%Inh,[3],12%
same,%Inh,[4],0%
same,%Inh,[5],14%
same,%Inh,[6],4%
same,%Inh,[7],0%
same,%Inh,[8],0%
same,%Inh,[9],12%
same,%Inh,[10],0%
